Data from PubChem BioAssay.
Values joined by “and” are separate entries in the source; they are usually repeats but may differ in a detail not shown here. Equal values may be shown once. Active and inactive are the calls of the source.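 How the source made its calls, unless noted: active means inhibition at or above 50% relative to wild type and mutant plate controls; inactive means inhibition below 50%.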

How the values were obtained:
[1] = inhibitors of TNFa-induced NFkB p65 translocation, primary screen, imaging, HUVEC, MLSMR starter and 10KST1 sets (AID 438;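 active means inhibition above 20% together with a positive visual image hit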;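 further: compound added about 3h40 before a 20 min TNFalpha stimulation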;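 on inhibition: signal is the nuclear over cytoplasmic p65 intensity ratio per well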); details: HUVEC TNFa-induced p65 nuclear translocation; cell count: measured here: nuclei count (cytotoxicity indicator), at 2.08 µM; inhibition: at 2 µM, stronger effect = higher value, 0% TNFa-plus-vehicle, 100% no-TNFa wells
[2] = reduction of polyQ htt aggregates in cells – imaging, exon1htt(103Q)mCFP cells, high-content imaging, primary screen (AID 483;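 active means visual image review flags a hit and inhibition of aggregation exceeds 20%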;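 further: compound exposure lasted 3 days before fixation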;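 on nuclei count: percent of the per-plate median nuclei count of sample wells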); details: exon1htt(103Q)mCFP cell line, aggregate imaging, at 2 µM; inhibition of aggregation: stronger effect = higher value; nuclei count: measured here: cell count, toxicity
[3] = endothelial E-selectin expression blockers – imaging, HUVEC, immunofluorescence, MLSMR starter and 10KST1 sets, primary screen (AID 487;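 active means visually confirmed hit in the image check and inhibition above 20%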;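 on inhibition: signal is fraction of cell area covered by stained E-selectin grains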;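 on nuclei count: 100% = median nuclei count of all wells on the same plate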); details: HUVEC TNFalpha-induced E-selectin immunofluorescence imaging, at 2 µM; inhibition: stronger effect = higher value; nuclei count: measured here: cell number, toxicity
[4] = Primary imaging screen for DUSP6 inhibitors that restore phospho-Erk in transfected HeLa cells, chemical complementation (AID 609;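 active means compounds giving at least 50% inhibition in the cell-based MKP-3 phosphatase rescue imaging test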;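 on inhibition: phospho-Erk level distribution per well compared with pooled transfected vehicle control wells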); details: HeLa MKP-3 transfected, phospho-Erk imaging KS statistic, at 10 µM, cells stimulated with TPA for 15 min
[5] = biological target: Dual specificity protein phosphatase 6 (Homo sapiens) (UniProt Q16828); experiment: as above; details: HeLa MKP-3 transfected, phospho-Erk imaging KS statistic; at 10 µM; stronger effect = higher value; cells stimulated with TPA for 15 min
Sequence of Dual specificity protein phosphatase 6 (Homo sapiens) (Q16828 whole entry, looked up): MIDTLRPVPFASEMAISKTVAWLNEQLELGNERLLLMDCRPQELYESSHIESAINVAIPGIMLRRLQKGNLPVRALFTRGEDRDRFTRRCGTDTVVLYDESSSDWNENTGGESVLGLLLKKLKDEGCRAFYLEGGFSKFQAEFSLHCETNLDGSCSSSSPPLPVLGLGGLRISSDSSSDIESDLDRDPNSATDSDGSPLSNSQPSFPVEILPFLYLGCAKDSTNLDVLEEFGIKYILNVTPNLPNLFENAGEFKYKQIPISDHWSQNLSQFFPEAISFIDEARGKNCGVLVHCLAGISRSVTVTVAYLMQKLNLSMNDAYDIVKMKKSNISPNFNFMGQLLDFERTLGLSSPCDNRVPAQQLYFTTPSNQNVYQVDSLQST

[6] = biological target: Voltage-gated potassium channel subunit beta-2 (Rattus norvegicus) (UniProt P62483); experiment: inhibitors of rat Kvbeta2 reductase activity – biochemical, NADPH fluorescence, primary screen (AID 622;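 active means fluorescence slope higher than the sample average by over 3 SD, cut at about -0.22 in these data, passing the limit was not always enough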;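 further: slope of raw intensity against log time taken from 70 to 1610 s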); details: recombinant KvBeta, 4-cyanobenzaldehyde reduction, at 10 µM, stronger effect = higher value
Sequence of Voltage-gated potassium channel subunit beta-2 (Rattus norvegicus) (P62483 whole entry, looked up): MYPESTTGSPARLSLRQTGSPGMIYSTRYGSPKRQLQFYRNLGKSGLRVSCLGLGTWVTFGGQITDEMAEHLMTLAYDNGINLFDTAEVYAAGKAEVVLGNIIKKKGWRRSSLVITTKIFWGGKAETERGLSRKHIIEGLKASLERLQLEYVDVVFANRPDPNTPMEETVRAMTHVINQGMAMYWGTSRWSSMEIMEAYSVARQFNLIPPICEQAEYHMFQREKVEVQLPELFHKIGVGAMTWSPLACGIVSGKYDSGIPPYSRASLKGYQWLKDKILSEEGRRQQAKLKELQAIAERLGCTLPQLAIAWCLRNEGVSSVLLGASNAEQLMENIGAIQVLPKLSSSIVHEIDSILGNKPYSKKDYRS

[7] = biological target: Voltage-gated potassium channel subunit beta-2 (Rattus norvegicus) (UniProt P62483); experiment: enhancers of rat Kvbeta2 NADPH turnover – biochemical, NADPH fluorescence, primary screen (AID 623;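 active means NADPH fluorescence slope more negative than the mean of all samples by about 3 SD, 99.7% confidence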;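 further: fluorescence intensity change per second fitted from 20 to 320 s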); details: Recombinant KvBeta, NADPH fluorescence decrease slope, 10 min; at 10 µM; stronger effect = lower value
[8] = biological target: Alpha-2C adrenergic receptor (Homo sapiens) (UniProt P18825); experiment: compounds altering alpha2C-coupled GIRK flux – cell-based, HEK293 alpha2C/GIRK1/2, thallium flux, primary screen (AID 624;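 active means fluorescence slope after compound addition differing from the mean of all screened samples at 99.7% confidence, in either direction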;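 further: slope of fluorescence ratio to pre-addition baseline per second over 15 to 24 s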); details: thallium flux BTC fluorescence, at 10 µM, actives lie on both sides
Sequence of Alpha-2C adrenergic receptor (Homo sapiens) (P18825 whole entry, looked up): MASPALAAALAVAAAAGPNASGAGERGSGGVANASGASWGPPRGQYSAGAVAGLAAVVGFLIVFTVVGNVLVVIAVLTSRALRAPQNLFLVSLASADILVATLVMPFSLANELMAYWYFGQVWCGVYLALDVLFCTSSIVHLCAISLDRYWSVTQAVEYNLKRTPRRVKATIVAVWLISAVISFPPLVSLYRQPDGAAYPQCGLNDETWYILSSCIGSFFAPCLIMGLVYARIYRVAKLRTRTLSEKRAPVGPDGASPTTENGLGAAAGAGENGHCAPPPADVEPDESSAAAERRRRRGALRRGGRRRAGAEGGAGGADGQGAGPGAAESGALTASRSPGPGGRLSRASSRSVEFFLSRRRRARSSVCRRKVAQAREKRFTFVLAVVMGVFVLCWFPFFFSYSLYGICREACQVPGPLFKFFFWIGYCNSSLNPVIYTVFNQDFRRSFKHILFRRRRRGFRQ

[9] = biological target: Muscarinic acetylcholine receptor M4 (Homo sapiens) (UniProt P08173); experiment: M4-linked GIRK flux change, two-sided – cell-based, HEK293 M4/GIRK, thallium flux, BTC-AM, M4 allosteric agonist project, primary screen (AID 625;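 active means fluorescence slope after compound addition differing from the mean of all tested samples at 99.7% confidence, mostly higher but some lower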;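 further: thallium influx through GIRK channels coupled to M4 in HEK293 cells with BTC-AM dye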); details: at 10 µM, actives lie on both sides
Sequence of Muscarinic acetylcholine receptor M4 (Homo sapiens) (P08173 whole entry, looked up): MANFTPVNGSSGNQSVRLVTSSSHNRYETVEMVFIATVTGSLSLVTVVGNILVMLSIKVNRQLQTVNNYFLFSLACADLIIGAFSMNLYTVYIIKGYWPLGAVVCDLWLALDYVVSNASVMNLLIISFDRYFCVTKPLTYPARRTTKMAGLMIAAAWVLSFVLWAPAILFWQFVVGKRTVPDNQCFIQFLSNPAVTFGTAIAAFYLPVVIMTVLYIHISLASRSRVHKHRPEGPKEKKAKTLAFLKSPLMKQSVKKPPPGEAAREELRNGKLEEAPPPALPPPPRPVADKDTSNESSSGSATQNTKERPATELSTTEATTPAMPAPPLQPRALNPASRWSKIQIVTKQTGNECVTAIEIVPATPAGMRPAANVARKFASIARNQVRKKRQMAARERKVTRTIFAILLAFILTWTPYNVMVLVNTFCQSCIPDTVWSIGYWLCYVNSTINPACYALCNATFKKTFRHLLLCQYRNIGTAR

[10] = inhibitors of larval lipid processing in zebrafish, primary screen, whole organism, PED6 fluorescence, gall bladder and intestine (AID 686;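 active means a full or partial loss of lipid-probe fluorescence in the fish gall bladder, intestine or both, judged by eye; inactive means no fluorescence loss, or compound toxic to the fish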;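 further: larvae 5 to 7 days old with five fish per well; signal comes from phospholipase A2 cleavage of quenched PED6 carried via bile; overnight exposure to compound and PED6 before scoring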); details: Zebrafish larvae PED6 lipid processing, fluorescence scoring; screened at 20 µM (by protocol)
[11] = loss of swimming-algae plug formation – whole organism, Chlamydomonas reinhardtii, WT vs cilia-less mutant, absorbance, 96-well, primary screen (AID 463189); details: Chlamydomonas reinhardtii gravitaxis, OD600 absorbance, 2 days; at 10 µM; stronger effect = higher value;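 further: 0% = wild type cc124 cells in DMSO and 100% = ciliumless bld1 mutant cells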
[12] = blockers of RIG-like receptor reporter activation – cell-based, Sendai virus stimulus, luciferase, 10K MLSCN set, TLR/RLR signaling modifier project, primary screen (AID 602276;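 active means inhibition at or above 50% at 10 µM; inactive means inhibition below 50%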;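 further: firefly luciferase from ISG56 promoter only with Renilla not read in this screen; 0% = Sendai virus plus DMSO and 100% = medium plus DMSO without virus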); details: HEK293 RL24 IRF3 luciferase reporter, at 10 µM, stronger effect = higher value
[13] = TLR3 IRF3 reporter activation blockers – cell-based, poly I:C stimulus, luciferase, 10K MLSCN set, primary screen (AID 602277;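 active means inhibition of the reporter signal at or above 50%; inactive means inhibition below 50%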); details: HEK293-TLR3 RL24 IRF3 luciferase reporter, at 10 µM, stronger effect = higher value
[14] = measured here: cell density z-score
[15] = measured here: nuclear c-Myc green intensity z-score
[16] = measured here: nuclear pErk red intensity z-score, stronger effect = higher value

Compound	cell count [1]	inhibition [1]	inhibition of aggregation [2]	nuclei count [2] [%]	inhibition [3]	nuclei count [3] [%]	z-score [4, 14]	z-score [4, 15]	z-score [4, 16]	inhibition [5]	fluorescence slope [6]	NADPH fluorescence slope [7]	slope [8]	fluorescence slope [9]	outcome [10]	inhibition [11]	inhibition [12]	inhibition [13]
COC(=O)/C=c1/s/c(=C(/C#N)C(=O)N2CCOCC2)n(-c2ccccc2)c1=O	611	1.5% (inactive)	-12.2% (inactive)	98.4	7.3% (inactive)	119	0.31	-0.164	-0.787	1.63% (inactive)	-0.479 (inactive)	-5e-05 (inactive)	0.0052 (inactive)	0.00508 (inactive)	inactive	21% (inactive)	15.2% (inactive)	17.7% (inactive)
O=C(Nc1ccccc1C(=O)NCCCn1ccnc1)c1ccccc1	440	-10.6% (inactive)	9.5% (inactive)	110	-58.9% (inactive)	90.3	0.245	0.366	-0.747	3.97% (inactive)	-0.353 (inactive)	1.7e-06 (inactive)	0.00553 (inactive)	0.00574 (inactive)	inactive	-14.6% (inactive)	12.2% (inactive)	22.1% (inactive)
CCN1CCc2c(C#N)c(N3CCOCC3)nc(NCc3ccccc3)c2C1	507	9.3% (inactive)	4.7% (inactive)	80.7	-218% (inactive)	110	0.377	-1.7	2.2	-11.5% (inactive)	-0.484 (inactive)	-3.1e-05 (inactive)	0.00496 (inactive)	0.00486 (inactive)	inactive	27.4% (inactive)	10.8% (inactive)	10.8% (inactive)
Cc1cc(N2C(=O)C(=O)/C(=C(/O)c3ccc(F)cc3)C2c2ccc(F)cc2)no1 (centres undefined)	430	-7.1% (inactive)	10.1% (inactive)	60.9	-108% (inactive)	122	-1.41	1.25	1.07	1.04% (inactive)	-0.407 (inactive)	-3.1e-05 (inactive)	0.00571 (inactive)	0.0056 (inactive)	inactive	0.694% (inactive)	14.8% (inactive)	7.49% (inactive)
C=CCn1c(SCC(=O)c2ccccc2)nnc1-c1ccc2c(c1)OCO2	728	-2.4% (inactive)	-1% (inactive)	92.4	-60.6% (inactive)	117	0.143	0.0826	1.39	-13.3% (inactive)	-0.528 (inactive)	-3.6e-05 (inactive)	0.00455 (inactive)	0.00674 (inactive)	inactive	-7.63% (inactive)	-8.67% (inactive)	-3.99% (inactive)
CS(=O)(=O)Nc1ccc([N+](=O)[O-])cc1Oc1ccccc1	692	-0.7% (inactive)	0% (inactive)	95.3	-24.1% (inactive)	124	-0.515	1.09	-0.635	11.3% (inactive)	-0.557 (inactive)	-3.9e-05 (inactive)	0.00467 (inactive)	0.00499 (inactive)	active; no signal in intestine only	9.15% (inactive) and 12.1% (inactive)	15% (inactive)	15.8% (inactive)
COc1ccc(Cn2c(N)c(C#N)c3nc4ccccc4nc32)cc1OC	497	2.3% (inactive)	12.4% (inactive)	100	-66.5% (inactive)	123	0.51	-0.363	-0.944	27.8% (inactive)	-0.285 (inactive)	-1.3e-05 (inactive)	0.00453 (inactive)	0.00496 (inactive)	inactive	2.2% (inactive)	15.4% (inactive)	14.9% (inactive)
CC(=O)C1=C(NC(=O)c2ccccc2F)C[C@@H]2[C@H]1C2(C)C	511	0.8% (inactive)	-2.1% (inactive)	99.3	-94.2% (inactive)	126	0.289	-1.02	0.959	11.9% (inactive)	-0.395 (inactive)	-7.2e-05 (inactive)	0.00586 (inactive)	0.00577 (inactive)	inactive	13.1% (inactive)	-7.48% (inactive)	-10.2% (inactive)
N#Cc1c(N2CCOCC2)nc(N2CCCCC2)c2c1CCN(C1CCCCC1)C2	486	-5.3% (inactive)	6.4% (inactive)	102	-130% (inactive)	119	-0.146	1.29	0.496	-13.3% (inactive)	-0.442 (inactive)	-0.000108 (inactive)	0.00466 (inactive)	0.00444 (inactive)	inactive	2.06% (inactive)	-1.64% (inactive)	99% (active)
C=CCNc1nnc(SC2CC(=O)N(c3ccc(OC)cc3)C2=O)s1 (centres undefined)	474	-3.2% (inactive)	-17.3% (inactive)	121	-46.1% (inactive)	151	-0.38	-0.537	0.655	5.95% (inactive)	-0.391 (inactive)	-3.8e-05 (inactive)	0.00566 (inactive)	0.00596 (inactive)	inactive	34% (inactive)	12.1% (inactive)	-1.97% (inactive)
Cn1c(=O)c2c(nc(Oc3ccc4c(c3)OCO4)n2Cc2ccc(F)cc2)n(C)c1=O	691	-7.2% (inactive)	4.8% (inactive)	108	-27.6% (inactive)	90.8	-1.8	-0.122	-1.44	1.9e-07% (inactive)	-0.503 (inactive)	-2e-05 (inactive)	0.00727 (inactive)	0.00586 (inactive)	inactive	-14.6% (inactive)	20.6% (inactive)	26.7% (inactive)
CN1C(=O)c2c(sc3c2CCCC3)NC1c1ccccc1O (centres undefined)	432	-5.1% (inactive)	-1.6% (inactive)	97.6	-128% (inactive)	136	1.59	-1.82	0.821	-2.59% (inactive)	-0.47 (inactive)	-0.000117 (inactive)	0.00476 (inactive)	0.00402 (inactive)	inactive	15.4% (inactive)	-8.68% (inactive)	-24.4% (inactive)
Cc1cc(Cn2ccnc2)c(C)cc1Cn1ccnc1	637	-4.4% (inactive)	7.9% (inactive)	100	-55.4% (inactive)	124	-0.00236	1.89	-0.864	-7.67% (inactive)	-0.463 (inactive)	-0.000121 (inactive)	0.00445 (inactive)	0.0041 (inactive)	inactive	139% (active)	19.2% (inactive)	17.7% (inactive)
Cc1cc(C)n(CC2CC(=O)N(c3ccc(Cl)c(Cl)c3)C2=O)n1 (centres undefined)	566	-4.3% (inactive)	-16.2% (inactive)	104	-50.6% (inactive)	139	0.432	-0.507	0.03	12.8% (inactive)	-0.489 (inactive)	-5.7e-05 (inactive)	0.0052 (inactive)	0.00497 (inactive)	inactive	-1.93% (inactive)	-1.21% (inactive)	6.73% (inactive)
Cc1nnc(NCc2n[nH]c(=O)c3ccccc23)c2ccccc12	459	-4.7% (inactive)	-19.6% (inactive)	51.5	-23.8% (inactive)	118	-2.3	1.26	1.58	7.21% (inactive)	-0.502 (inactive)	-0.000115 (inactive)	0.00499 (inactive)	0.0052 (inactive)	inactive	-15.8% (inactive)	4.22% (inactive)	-7.48% (inactive)
O=C(CCN1C(=O)c2ccccc2C1=O)OCN1C(=O)c2ccccc2C1=O	490	2.7% (inactive)	10% (inactive)	95.1	-112% (inactive)	151	0.766	-1.53	-0.92	29.7% (inactive)	-0.336 (inactive)	4.5e-07 (inactive)	0.00721 (inactive)	0.00607 (inactive)	inactive	1.44% (inactive)	-10.1% (inactive)	-11.6% (inactive)
CC(CN1CCN(C)CC1)OC(=O)c1ccc(Cl)cc1Cl (centres undefined)	495	2.7% (inactive)	-4.3% (inactive)	89.3	5.7% (inactive)	93.6	0.0987	0.463	-0.406	-0.624% (inactive)	-0.4 (inactive)	-7.7e-06 (inactive)	0.00282 (inactive)	0.00468 (inactive)	inactive	136% (active)	11.3% (inactive)	23.1% (inactive)
Cc1cc(/C=c2/sc3nc4ccccc4n3c2=O)c(C)n1-c1ccccn1	477	-8.3% (inactive)	-17% (inactive)	105	-51.9% (inactive)	114	0.162	1.46	-0.242	1.04% (inactive)	-0.436 (inactive)	-8.3e-05 (inactive)	0.00546 (inactive)	0.00476 (inactive)	inactive	-7.65% (inactive)	58.3% (active)	93% (active)
